Data taken from ChEMBL document CHEMBL3988442, “University of Dundee, Small-Polar-MMV Screening Library” (2021).

Molecular target: AMP-activated protein kinase, AMPK (Homo sapiens) (UniProt P54646+O43741+P54619+Q9UGJ0+Q9Y478+Q13131+Q9UGI9)
Assay: AMP-dependent Kinase enzyme assay. An in vitro enzyme assay that detects ADP turnover that is directly proportional to AMPK activity. This uses naive AMPK that is activated during the assay with MK-8722
Format: functional
Parameters: scale not given: direction of the effect not stated beside the values
Conditions: 30 µM

Row | SMILES | Percent Effect [%]
1 | Cc1csc(N2CCN(Cc3ccccn3)CC2)n1 | -1.61
2 | CCNC(=O)C1CCN(Cc2ccc(C(=O)Nc3cnns3)cc2)C1 (stereo not given) | 1.07
3 | CCOC(=O)N1CCN(C(=O)Cn2ccc3ncccc3c2=O)CC1 | -0.626
4 | COc1cccc(-n2cc(CN(C)Cc3ccnc(C(C)C)n3)cn2)c1 | -12.4
5 | O=C(NC1CC1)c1cnc2n1CCCC2 | -4.04
6 | CC1(C)OC(=O)N(CC(=O)N2CCC(c3ccccc3Cl)C2)C1=O (stereo not given) | 8.7
7 | Cn1ncc2c1CCCC2NCc1cccnc1 (stereo not given) | 5.94
8 | COC(=O)c1ccc2c(c1)CCCN2S(=O)(=O)c1cn(C)c(C)n1 | -5.88
9 | Cc1c(NC(=O)c2ncn[nH]2)cccc1C(=O)NC(C)(C)C | 5.84
10 | CC(C)Oc1ccccc1CNC(=O)N(C)CC(F)F | 1.53
11 | CCC1(CC)CC(=O)N(CC(O)c2cccc(F)c2)C1=O (stereo not given) | 12.2
12 | CC(=O)c1cnc(NCCN2CCCC2)nc1C | -8.98
13 | Cc1nc(O)cc(CN2C[C@H](NC(=O)C3CCCC3)[C@@H](C3CC3)C2)n1 | -1.66
14 | Cc1cc(C)c2c(NCc3nncn3C3CCCCC3)ncnc2n1 | -0.11
15 | COc1cc(CN(C)[C@@H]2COC[C@H]2c2ccc(F)cc2)cc(OC)c1 | -11.5
16 | CCOC(=O)C1(O)CCN(C(=O)Nc2cccc(CC)c2)CC1 | -6.62
17 | CCc1nc(C)c(C(=O)N2C[C@@H](C(=O)O)[C@H](C3CC3)C2)s1 | 2.29
18 | CC1(NC(=O)CNC(=O)C(C)(C)C)CCc2ccccc2C1 (stereo not given) | 7.71
19 | CC(C)(C)c1noc(CCC(=O)N2CCNC(=O)C2)n1 | -9.99
20 | Cc1nccn1[C@@H]1CC[C@@H](N(C)S(=O)(=O)c2ccc(F)cc2)[C@H]1O | 27.2

Row | SMILES | Percent Effect [%]
21 | CCc1noc(C(C)N2CCN(Cc3noc(C4CC4)n3)CC2)n1 (stereo not given) | 0.498
22 | Cc1nc(C)n(CC2CCCN2c2ncnc3sccc23)n1 (stereo not given) | 1.91
23 | CSc1nccc(N2CCC(NCc3nc(C)cc(C)n3)CC2)n1 | 7.66
24 | CCOc1ccccc1C(C(=O)O)N(C)Cc1cc(C)[nH]n1 (stereo not given) | 5.49
25 | Cc1nc2c(c(=O)[nH]1)CN(C(=O)CC[C@@H]1CCCN3CCCC[C@H]13)C2 | 16.1
26 | CCCN1CCC(N(C)C(=O)c2cc(C)nc3cc(F)ccc23)CC1 | -6.76
27 | Cn1cc(S(=O)(=O)N(CC(F)(F)F)C2CC2)cc1C(N)=O | 1.54
28 | CCOc1ccc(Cl)cc1CCNC(=O)c1ccc(=O)n(C)c1 | 7.18
29 | COCc1c(Cl)cccc1NC(=O)CNC(=O)C(C)(C)C | -4.63
30 | NC1CCc2nc(-c3ccncc3)nc(Nc3cccc(F)c3)c2C1 (stereo not given) | -70.9
31 | CCCNc1cc(-c2c[nH]nc2C2CCN(C(=O)C3CCC3)C2)ccn1 (stereo not given) | 43.5
32 | Cc1cc(C)n(C2CN(CCC(=O)NCCc3ccccc3)C2)n1 | 2.98
33 | COCCOc1ccc(F)cc1NCc1nc2ccccc2n1C | 8.68
34 | CCCC1(CO)CCCN(C(=O)CN2CCN(CC)CC2)C1 (stereo not given) | -3.5
35 | CN1C[C@@H]2CC[C@H](CC1=O)N2C(=O)c1ccc(-c2ccccc2)[nH]c1=O | 12.5
36 | O=C(Cc1c(F)cccc1Cl)Nc1cc(N2CCOCC2)ncn1 | 5.35
37 | O=C(C1CCOC1)N1CCN(CC(F)(F)F)c2ccccc21 (stereo not given) | 11.6
38 | Cc1noc(C2CCCN(Cn3cc(Br)cn3)C2)n1 (stereo not given) | -2.31
39 | CCn1cc(C(=O)NCCN2CCCc3ccccc32)c(C)n1 | 7.97
40 | Cc1cccc(COc2ccc(C(C)NS(N)(=O)=O)cc2)c1 (stereo not given) | 7.65
